The record followed here is PubChem BioAssay AID743498 (The Scripps Research Institute Molecular Screening Center, 2014).

The source made the active and inactive calls.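 Rule for the calls: active = IC50, the dose giving half inhibition, at or below 10 µM; inactive = IC50 above 10 µM.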

The nature of this assay: displacement of TO-PRO-1 from d(CAG) DNA duplex, late-stage follow-up, counter-screen for r(CAG) RNA repeat binder project, biochemical, fluorescence, 5'CAG/3'GTC DNA, powders, MedChem round 1 (AID 743498). The following applies: DNA d(CAG) repeat TO-PRO-1 dye displacement. (In general: The purpose of a counterscreen is to sort out artefacts and off-target activity.)
Take `CN(C)C(=O)C1CCN(C(=O)/C=C/c2cn(-c3ccccc3)nc2-c2ccccc2)CC1`: the IC50 is > 29.9 µM (inactive). For `Cc1c(C(=O)Nc2ccc(S(=O)(=O)NCCCN3CCOCC3)cc2)oc2ccc(F)cc12` the value was > 29.9 µM (inactive); for `CC(=O)NS(=O)(=O)c1ccc(NC(=O)/C=C/c2cn(-c3ccccc3)nc2-c2ccccc2)cc1`, 3.6 µM (active); for `CCN(CC)C(=O)/C=C/c1cn(-c2ccccc2)nc1-c1ccccc1`, > 29.9 µM (inactive).

With `CCN1CCN(C(=O)/C=C/c2cn(-c3ccccc3)nc2-c2ccccc2)CC1`, the IC50 is > 29.9 µM (inactive). For `CN1C(=O)/C(=C/c2cn(-c3ccccc3)nc2-c2ccccc2)c2ccccc21` the value was > 29.9 µM (inactive); for `O=C(/C=C/c1cn(-c2ccccc2)nc1-c1ccccc1)NCCO`, > 29.9 µM (inactive); for `Cc1ccc(-c2nn(-c3ccccc3)cc2/C=C/C(=O)Nc2ccc(S(N)(=O)=O)cc2)cc1`, > 29.9 µM (inactive). The result for `NS(=O)(=O)c1ccc(NC(=O)/C=C/c2cn(-c3ccccc3)nc2-c2cccc(Cl)c2)cc1` reads > 29.9 µM (inactive); that for `Cc1ccc(-c2nn(-c3ccccc3)cc2/C=C/C(=O)Nc2cccc(S(N)(=O)=O)c2)cc1`, > 29.9 µM (inactive).

With `O=C(/C=C\c1cn(-c2ccccc2)nc1-c1ccc(F)cc1)Nc1ccc(C(=O)O)cc1`, the IC50 is 4.76 µM (active). `COc1ccc(NC(=O)/C=C/c2cn(-c3ccccc3)nc2-c2ccc(OC)cc2)cc1`: the IC50 was > 29.9 µM (inactive). For `O=C(/C=C/c1cn(-c2ccccc2)nc1-c1ccccc1)NCCc1c[nH]c2ccccc12` the value was > 29.9 µM (inactive); for `CN(C)CCCNC(=O)/C=C/c1cn(-c2ccccc2)nc1-c1ccccc1`, > 29.9 µM (inactive); for `O=C(/C=C/c1cn(-c2ccccc2)nc1-c1ccccc1)NCc1ccccc1`, > 29.9 µM (inactive). The result for `Cc1c(C(=O)Nc2ccc(S(=O)(=O)Nc3ncccn3)cc2)oc2ccc(F)cc12` reads > 29.9 µM (inactive); that for `COC(=O)c1ccc(NC(=O)/C=C/c2cn(CCC#N)nc2-c2ccc(F)cc2)cc1`, > 29.9 µM (inactive); that for `O=C(/C=C/c1cn(-c2ccccc2)nc1-c1ccc2ccccc2c1)Nc1ccc(C(=O)O)cc1`, 3.53 µM (active). For `N#C/C(=C/c1cn(-c2ccccc2)nc1-c1cccnc1)C(=O)Nc1ccc(C(=O)O)cc1` the value was 28.6 µM (inactive); for `NC(=O)c1cc(NC(=O)/C=C/c2cn(-c3ccccc3)nc2-c2ccc(F)cc2)c(F)cc1F`, > 29.9 µM (inactive). Turning to `O=C(/C=C/c1cn(-c2ccccc2)nc1-c1ccccc1)N1CCN(CC(=O)N2CCCC2)CC1`, the IC50 is > 29.9 µM (inactive).

In the case of `COc1ccc(-c2nn(-c3ccccc3)cc2/C=C/C(=O)Nc2cccc(NC(C)=O)c2)cc1OC`, the IC50 was > 29.9 µM (inactive). `CCOC(=O)N1CCC(NC(=O)/C=C/c2cn(-c3ccccc3)nc2-c2ccccc2)CC1`: the IC50 is > 29.9 µM (inactive). For `CNC(=O)Cc1ccc(NC(=O)/C=C/c2cn(-c3ccccc3)nc2-c2ccc(F)cc2)cc1` the value was > 29.9 µM (inactive). The result for `N#C/C(=C/c1cn(Cc2ccccc2)nc1-c1cccnc1)C(=O)Nc1ccc(C(=O)O)cc1` reads > 29.9 µM (inactive); that for `O=C(/C=C/c1cn(-c2ccccc2)nc1-c1ccccc1)Nc1cc(S(=O)(=O)N2CCCC2)ccc1Cl`, > 29.9 µM (inactive); that for `CCN(c1ccccc1)S(=O)(=O)c1ccc(NC(=O)c2oc3ccc(F)cc3c2C)cc1`, > 29.9 µM (inactive). Consider `CN1CCC(N(C)C(=O)/C=C/c2cn(-c3ccccc3)nc2-c2ccccc2)CC1`, for which the IC50 is > 29.9 µM (inactive). On to `CS(=O)(=O)Nc1cc(NC(=O)/C=C/c2cn(-c3ccccc3)nc2-c2ccccc2)ccc1F`, for which the IC50 is 12.2 µM (inactive). The result for `COc1ccc(-c2nn(-c3ccccc3)cc2/C=C/C(=O)Nc2ccc(C(=O)O)cc2)cc1` reads 3.83 µM (active); that for `Cc1c(C(=O)Nc2ccc(S(=O)(=O)N(C)Cc3ccccc3)cc2)oc2ccc(F)cc12`, > 29.9 µM (inactive).

As a reminder, the IC50 is the concentration at which inhibition is half-maximal.
